A selection: hits, their analogues and other compounds. The true share with any hit is near 3.2%.
TMEM16A inh – mouse TMEM16A channel inhibition, primary screen. 310,000 tested, 1.2% active. HEK293 TMEM16A/YFP iodide influx fluorescence, ionomycin. Q8BHY3. normalized B-score (activity score, 25-100; higher = stronger inhibition) at 10 µM;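 active = ratio plate-corrected score three or more library SD toward inhibition, starting fluorescence score within five deviations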;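 also: score derived from kinetic fluorescence span divided by baseline fluorescence per well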
CHT block – human CHT choline transport inhibition; Q9GZV3; CHT-expressing cells, membrane potential dye, choline response; hits give low values; B-score at 10 µM; 310,000 tested, 0.86% active;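 active = B-score over 3 SD under the library average, and starting fluorescence ratio not unusually high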;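 also: choline stimulus applied at its EC90 after an EC20 pre-addition; B-score computed on integrated fluorescence ratio after choline addition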
Target sequence (Q9GZV3 whole entry, looked up): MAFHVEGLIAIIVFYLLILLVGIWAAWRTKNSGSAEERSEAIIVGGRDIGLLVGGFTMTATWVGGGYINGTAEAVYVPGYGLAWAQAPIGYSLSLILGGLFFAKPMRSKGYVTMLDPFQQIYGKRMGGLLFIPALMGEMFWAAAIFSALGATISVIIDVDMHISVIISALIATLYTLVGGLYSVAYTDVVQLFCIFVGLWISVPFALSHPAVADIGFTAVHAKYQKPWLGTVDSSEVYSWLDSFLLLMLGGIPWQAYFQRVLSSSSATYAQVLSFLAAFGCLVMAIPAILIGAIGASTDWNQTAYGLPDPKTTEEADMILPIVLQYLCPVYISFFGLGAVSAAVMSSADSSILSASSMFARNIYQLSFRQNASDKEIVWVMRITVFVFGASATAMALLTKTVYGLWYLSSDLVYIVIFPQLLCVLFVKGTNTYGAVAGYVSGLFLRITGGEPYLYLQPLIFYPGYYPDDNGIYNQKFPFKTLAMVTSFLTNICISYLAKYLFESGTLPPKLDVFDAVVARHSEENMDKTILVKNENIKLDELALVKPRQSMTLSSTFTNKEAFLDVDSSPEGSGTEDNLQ
ANO1 activ – mouse TMEM16A channel activation, primary screen. HEK293 TMEM16A/YFP-H148Q/I152L, iodide quench fluorescence; hits give low values. B-score at 10 µM. 340,000 tested, 0.3% active. AID 623877;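 active = fluorescence-ratio B-score plate-corrected deviation score at least 3 library SD below zero, with starting fluorescence score within 5 deviations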;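 also: channel opened by trigger with iodide after compound preincubation; score built on the fluorescence ratio of max minus min over baseline; more negative score means more quench and so TMEM16A activation or potentiation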
CHT allo act – human CHT allosteric activation. Q9GZV3. B-score at 10 µM. AID 488977. 310,000 tested, 0.49% active. CHT-expressing cells, membrane potential dye, choline EC20; hits give high values; LV-AA mutant CHT in HEK293 cells;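 active = initial fluorescence not abnormally high and integrated response B-score, plate-corrected, over 3 SD above library mean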
Kir21 inh – blocks the mouse Kir2.1 inward-rectifier potassium channel; HEK293-Kir2.1, FluxOR thallium flux fluorescence; hits give low values; P35561; AID 1672; 310,000 tested, 0.85% active; B-score at 10 µM;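 active = fluorescence ratio B-score at or below minus 3 SD of library scores, with starting-brightness B-score within 2 SD, cut at about -4.2 in these data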;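 also: channel flux triggered by added potassium and thallium sulfate stimulus; B-score of peak minus minimum fluorescence over baseline after thallium stimulus; more negative B-score means stronger Kir2.1 block with less thallium influx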
Rce1 inh – blocks yeast Ras-converting enzyme. yeast membranes, quenched prenylated peptide cleavage fluorescence. AID 2563. Q03530. 290,000 tested, 0.27% active. calls only;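 active = fall in fluorescence gain of 50% or more versus controls, with final raw signal at or below 3038400; inconclusive = same 50% fall but final raw signal above 3038400; inactive = fall in fluorescence gain under 50%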;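 also: plate controls were neutral control wells for no effect and wells lacking membranes for full effect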
* hit, by the source's call; i = inactive; ? = inconclusive; . = no result shown; + = active, no number.

SMILES	TMEM16A inh	CHT block	ANO1 activ	CHT allo act	Kir21 inh	Rce1 inh
COc1ccc(F)c(CN(C)CC2CCCN(CCc3ccc(F)cc3)C2)c1 (stereo not drawn)	i	i	i	i	-9.8*	i
CC(=O)c1ccc(NC(=O)Cn2cnc(S(=O)(=O)N3CCC(C)CC3)c2)cc1	i	i	i	i	0.6	i
O=S(=O)(Nc1cccc(CCc2ccccn2)c1)c1ccc(Cl)cc1	i	i	i	i	-9.2*	.
COc1ccc(OC)c(NC(=O)CSCc2cnn(-c3ccccc3)c2-n2cccc2)c1	i	i	i	i	-4.3*	i
NCCc1nnc(SCc2ccc(F)cc2)o1	i	i	i	i	-0.54	i
CCOC(=O)C1(C(=O)OCC)C(C(=O)c2ccccc2)C1c1ccccc1 (stereo not drawn)	.	.	i	.	.	.
Cc1ccc(C2=NN(C(=O)c3ccco3)C(O)(C(F)(F)F)C2)cc1 (stereo not drawn)	i	i	i	i	-4.6*	i
COc1ccccc1CNc1ccc([N+](=O)[O-])cc1C	25*	i	i	i	0.01	i
COc1ccc(C(=O)/C=C/C(=O)N(CC(=O)NC2CCCCC2)CC2CCCO2)c(O)c1 (stereo not drawn)	100*	i	-6*	i	-5.3*	i
CC(=O)Nc1ccc(S(=O)(=O)N2CCCCC2c2cccnc2)cc1 (stereo not drawn)	i	i	i	i	2.5	.
CCOc1ccc(-n2ccnc(SCC(=O)NC3CCCC3)c2=O)cc1	i	i	i	i	0.96	+
CCCCCN(C(=O)CCC(=O)OC(C)C(=O)Nc1cccc(C#N)c1)c1c(N)n(CCCC)c(=O)[nH]c1=O (stereo not drawn)	i	i	i	i	-2.6	i
CC1(C)Cc2c(C#N)c(NCc3ccco3)nc(-c3ccco3)c2CO1	i	i	i	i	0.01	i
CC1(c2ccc(OC(F)F)cc2)NC(=O)N(CC(=O)Nc2ccc3[nH]c(=O)[nH]c3c2)C1=O (stereo not drawn)	i	i	i	i	-0.4	i
Cc1cc(C)c(C(=O)NCC(=O)c2ccccc2)c(C)c1	i	i	i	i	2.6	.
c1ccc(CNc2nc(NCc3ccccc3)c3ccccc3n2)cc1	i	i	i	i	-0.06	+
Cc1nc2c(cc1N)nc(C)n2Cc1ccccc1	i	i	i	i	0.24	?
O=C(COc1ccccc1Cl)NCCNC(=O)c1ccco1	i	i	i	i	0.5	i
CCn1cc(CCC(=O)NCCN2CCOCC2)c2ccccc21	i	i	i	i	0.02	i
CCC(COC)NC(=O)CCc1nnc(Cc2cccc(C(F)(F)F)c2)o1 (stereo not drawn)	i	i	i	i	-1.2	+
CCCCCOC(=O)Cn1c(=O)oc2ccccc21	i	i	i	i	-0.89	i
C=C(C)Cn1c(C)cc(C)c(S(=O)(=O)c2cccc(C)c2)c1=O	100*	i	i	i	-1	i
OCCN1CCN(CC/C=C2/c3ccccc3Sc3ccc(C(F)(F)F)cc32)CC1	i	i	i	i	-5.4*	i
CC(OC(=O)c1ccc(Cl)cc1)C(=O)NCC1CCCCC1 (stereo not drawn)	.	.	i	.	.	.
Cc1ccc(NS(=O)(=O)c2cc([N+](=O)[O-])ccc2NNC(=S)Nc2cc(C)ccc2C)c(C)c1	100*	i	i	i	0	i
SMILES	TMEM16A inh	CHT block	ANO1 activ	CHT allo act	Kir21 inh	Rce1 inh
COc1ccc2nc3cc(Cl)ccc3c(C#N)c2c1	i	i	-7.2*	i	-0.52	i
O=C(Oc1ccc(=O)n(-c2ccccc2)n1)c1ccccc1	i	i	i	i	-7.4*	i
CC(C)c1ccc(Nc2c([N+](=O)[O-])c(=O)n(C)c3ccccc23)cc1	i	i	i	i	1	i
COc1ccc(N(C(=O)Cc2cccs2)C(C(=O)NC2CCCCC2)c2cccn2C)cc1OC (stereo not drawn)	i	i	-5.4*	i	-0.26	i
O=[N+]([O-])c1cc(S(=O)(=O)N2CCCCCC2)ccc1F	i	i	-6.6*	i	.	.
CC(OC(=O)Cc1c[nH]c2ccccc12)C(=O)Nc1ccccc1[N+](=O)[O-] (stereo not drawn)	i	i	i	i	-6.5*	i
CC1C(=O)N(Cc2ccccc2F)c2ccccc2N1C(=O)c1c(F)cccc1F (stereo not drawn)	i	-5.1*	i	i	0.01	i
O=C(CCN1C(=O)C2CCCCC2C1=O)Nc1ccc(F)c(F)c1F (stereo not drawn)	i	i	i	i	-0.15	i
Cc1cc(C)cc(OCC(=O)N2N=C(C(F)(F)F)CC2(O)C(C)(C)C)c1 (stereo not drawn)	100*	i	i	i	-2.4	i
COc1ccc(-c2csc(NC(C)c3nc4cc(Cl)c(Cl)cc4n3CCCO)n2)cc1 (stereo not drawn)	i	i	i	i	-0.16	i
COc1nc(-c2ccccc2)ccc1-c1noc(-c2ccccc2F)n1	i	i	i	i	-0.14	+
CC1(c2ccccc2)C(C#N)C(=O)NC(=O)C1C#N (stereo not drawn)	.	.	i	.	.	.
CCCOc1ccc(C(=O)Nc2cc(S(=O)(=O)N3CCOCC3)ccc2N2CCOCC2)cc1	.	.	i	.	.	.
Cn1c(=O)c2c(ncn2CC(=O)OCC(=O)NNC(=O)c2ccc(Cl)cc2)n(C)c1=O	.	.	i	.	.	.
Cc1cc(C)c(NC(=O)COC(=O)c2ccncc2)c(C)c1	.	.	i	.	.	.
CC(C)c1ccc(S(=O)(=O)c2n[nH]n3c2nc(=O)c2ccccc23)cc1	i	i	i	i	-1.3	i
CC1CCCCC1NC(=O)COC(=O)c1c2c(nc3ccccc13)/C(=C\c1ccco1)CC2 (stereo not drawn)	.	.	i	.	.	.
Cc1ccc(-n2c(C)cc(=O)cc2C)cc1[N+](=O)[O-]	i	-8.3*	i	i	2.7	i
O=C1N(Cc2cccc(Cl)c2)C[C@@H]2C[C@@H](c3cccn3-c3nccs3)N3CCC[C@@]123	i	i	i	i	-0.27	i
COc1cccc(C2NC(=O)CCC2[N+](=O)[O-])c1 (stereo not drawn)	i	i	i	i	-0.02	i
CCOC(=O)N1CCN(C(=S)Nc2ccc3nc(N4CCN(CC)CC4)cc(C)c3c2)CC1	i	-8.3*	i	i	1	i
